Assay outcomes from PubChem BioAssay.
Sampled rows, rich in hits. Any-hit rate of the full collection: about 1.8%.
JMJD2E inh: JMJD2E (human) inhibition; B2RXH2; JMJD2E catalytic domain, FDH-coupled NADH fluorescence (FDH is formaldehyde dehydrogenase); Potency, µM (series often up to 57.1 µM), most hits filed as inhibitors; 230,000 tested, 1.6% active; active means well fitted inhibition curve with a large enough effect, not every such curve was filed as active; inconclusive means small, poorly fitted or top-dose-only effect, or another doubt; inactive means no such curve, though single readings can be large or run the other way; further: nearly all actives have a fitted effect of over 50% in size
L3MBTL1 block: blocks human L3MBTL1. AlphaScreen L3MBTL1–H3K9me1 peptide binding. Potency, µM (highest dose often 57.1 µM), most hits filed as inhibitors. 230,000 tested, 0.66% active. AID 485360; further: nearly all actives have a fitted effect of over 60% in size
Target sequence (Q9Y468 whole entry, looked up): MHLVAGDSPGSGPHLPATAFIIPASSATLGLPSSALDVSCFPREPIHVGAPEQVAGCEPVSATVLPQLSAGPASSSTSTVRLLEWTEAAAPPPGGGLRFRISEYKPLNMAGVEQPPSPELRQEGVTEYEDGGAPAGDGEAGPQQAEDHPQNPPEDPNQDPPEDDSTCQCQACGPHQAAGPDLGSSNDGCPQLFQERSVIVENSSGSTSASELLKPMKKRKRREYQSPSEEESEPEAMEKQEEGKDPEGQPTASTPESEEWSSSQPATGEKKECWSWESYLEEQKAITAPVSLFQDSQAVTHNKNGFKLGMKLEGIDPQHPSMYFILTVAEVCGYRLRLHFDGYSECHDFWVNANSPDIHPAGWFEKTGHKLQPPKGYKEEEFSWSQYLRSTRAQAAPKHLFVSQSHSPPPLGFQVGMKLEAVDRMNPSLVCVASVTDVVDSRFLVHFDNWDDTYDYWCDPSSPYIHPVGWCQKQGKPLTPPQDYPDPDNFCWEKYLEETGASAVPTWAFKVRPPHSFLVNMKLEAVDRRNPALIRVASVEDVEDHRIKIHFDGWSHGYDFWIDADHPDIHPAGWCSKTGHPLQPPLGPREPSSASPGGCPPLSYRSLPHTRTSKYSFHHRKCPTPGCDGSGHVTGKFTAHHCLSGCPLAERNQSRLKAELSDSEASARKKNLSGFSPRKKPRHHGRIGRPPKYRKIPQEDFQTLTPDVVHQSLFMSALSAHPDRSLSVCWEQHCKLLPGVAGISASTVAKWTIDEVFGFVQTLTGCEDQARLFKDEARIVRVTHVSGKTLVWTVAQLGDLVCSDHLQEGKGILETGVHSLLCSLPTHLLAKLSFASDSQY
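L3MBTL1 (50 nM) pre-complexed 30 min with biotinylated H3(1-15)K9me1 peptide (75 nM), then compounds added for 30 min at room temperature; AlphaScreen streptavidin donor/nickel chelate acceptor beads (10 ug/mL final) read after 30 min dark incubation.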
HTT ATP protect: protects HTT-Q103 PC12 cells, measured by ATP. PC12 HTT-Q103 induced, cytoprotection, ATP luminescence, 40 h. Potency, µM (titrated, usually from 56.4 µM), most hits filed as activators. 230,000 tested, 0.14% active; further: nearly all actives have a fitted effect of over 45% in size
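ATP quantification (ATPlite) reports survival of PC12 cells in which tebufenozide, 100 nM final, switches on Htt exon 1 with 103 glutamines linked to GFP; compounds are titrated.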
HTT aggregate: reduces HttQ103-GFP aggregates in PC12 cells | PC12 HttQ103-GFP aggregates, Acumen cytometry, 40 h | Potency, µM (series often up to 46.1 µM), hits mostly inhibitors | 220,000 tested, 1.1% active; further: nearly all actives have a fitted effect of over 60% in size
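PC12 cells stably carrying ecdysone-inducible HTT exon 1 Q103–GFP were induced with tebufenozide (100 nM final) and treated with library compounds in titration. GFP aggregates in lysates were counted by laser scanning cytometry.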
Large screens that a line does not name were inactive; ! = a repeat was not active. Unless noted, the call rests on the fitted dose curve; in most records, active means well fitted curve in the direction sought with a large enough effect; inconclusive means small, poorly fitted or top-dose-only effect, or another doubt; inactive means no such curve, though single readings can be large; an effect the other way counts as inactive or inconclusive.

CCCCN(CC)CCCNC(=S)Nc1ccc2nc(N3CCN(C)CC3)cc(C)c2c1	JMJD2E inh inconclusive, HTT aggregate 28µM (no result: L3MBTL1 block)
CC[n+]1c(/C=C2/C=C(C)CC(C)C2)sc2ccccc21 (stereo not drawn)	JMJD2E inh 22µM (no result: L3MBTL1 block)
Cc1ccc(S(=O)(=O)Nc2ccc3nc(C)sc3c2)c(C)c1	none (no result: JMJD2E inh, HTT ATP protect, HTT aggregate)
Cn1cnc([N+](=O)[O-])c1S(=O)(=O)c1cccc(Cl)c1	HTT aggregate 5.62µM (no result: HTT ATP protect)
CC(C)COC(=O)NCCOC(=O)Nc1cccc(Cl)c1	HTT aggregate 10µM
CCN(CC)Cc1c(O)ccc2c(=O)c(-c3ccccc3Cl)coc12	none (no result: JMJD2E inh, HTT ATP protect, HTT aggregate)
Cc1cccc(NC(=O)c2oc3c(c2C)C(=O)CC(C)(C)C3)n1	HTT aggregate 22.4µM
C[C@@H](CNC1CCCCC1)OC(=O)c1ccccc1	none (no result: L3MBTL1 block)
O=C(Nc1nc(-c2ccccc2)cs1)c1ccccc1NS(=O)(=O)c1ccc(F)cc1	JMJD2E inh inconclusive, HTT aggregate 1.78µM
O=C(Cc1cc(=O)[nH][nH]1)N/N=C/c1ccccc1Cl	none
CCn1c(/C=C/Nc2ccccc2)[n+](CC)c2cc(Cl)c(Cl)cc21	HTT aggregate inconclusive
COc1ccc(/C=N/Nc2nnc(C)n2N)cc1OC	JMJD2E inh 14.1µM, HTT aggregate inconclusive (no result: L3MBTL1 block)
O=C1CC(NC(=O)C(F)(F)F)c2cc3c(cc21)OCO3 (stereo not drawn)	JMJD2E inh inconclusive
CC[C@]12c3[nH]c4ccccc4c3CCN1C(=O)C(CC(=O)NCc1ccco1)C[C@@H]2C(=O)N1CCN(C(=O)c2ccco2)CC1 (stereo partly drawn)	none (no result: JMJD2E inh, HTT ATP protect, HTT aggregate)
Cc1ccc(-c2csc(N3CCC(C(N)=O)CC3)n2)cc1	none (no result: JMJD2E inh, HTT ATP protect, HTT aggregate)
Cc1cc(C)cc(NC(=O)CSc2nnc(-c3ccccc3C)o2)c1	none
O=C(C1CCCN(S(=O)(=O)c2cccc3nonc23)C1)N1CCN(c2ccccc2Cl)CC1 (stereo not drawn)	JMJD2E inh inconclusive (no result: HTT ATP protect)
Cc1nn(C(C)C(=O)c2cccc(Cl)c2)c(C)c1[N+](=O)[O-] (stereo not drawn)	none
COc1ccc2c(c1)Sc1ccccc1N2	L3MBTL1 block inconclusive, HTT aggregate 7.9µM
Oc1c(Cl)cc(Cl)c2cccnc12	JMJD2E inh 14µM, HTT aggregate 8.9µM (no result: L3MBTL1 block)
CC1=NN(c2ccccc2)C(=O)/C1=C\c1ccc(Br)s1	JMJD2E inh 3.2µM, L3MBTL1 block inconclusive, HTT aggregate 0.71µM
CC[n+]1c(/C=C/Nc2ccccc2)sc2ccccc21	HTT aggregate 11µM
Cc1ccc2nc(Cl)c3nnnn3c2c1	JMJD2E inh inconclusive, HTT aggregate 3.5µM (no result: L3MBTL1 block)
O=c1c2c3nc4ccccc4nc3n(/N=C/c3ccncc3)c2ncn1-c1ccccc1	none
CCCc1n(CC)c2ccccc2[n+]1CC(O)COC1CCCCC1 (stereo not drawn)	none (no result: L3MBTL1 block)
Cc1cc(C(=O)NNC(=S)NC(=O)/C=C/c2ccccc2Cl)n[nH]1	JMJD2E inh 7.9µM (no result: L3MBTL1 block)
O=C(Nc1nccs1)c1cc(-c2ccco2)nc2ccccc12	JMJD2E inh inconclusive, L3MBTL1 block 14.1µM
O=C(c1ccco1)N1CCN(C(=O)c2cnn3c2NC(c2cccs2)CC3C(F)(F)F)CC1 (stereo not drawn)	none
CS(=O)(=O)Nc1ccccc1C(=O)Nc1cc(Cl)cc(Cl)c1	JMJD2E inh inconclusive, HTT aggregate 8.9µM (no result: L3MBTL1 block)
CN(c1cccc(NC(=O)c2ccc(C(C)(C)C)cc2)c1)S(C)(=O)=O	HTT aggregate 11.2µM
Nc1ccccc1C#CCCCCO	JMJD2E inh 20µM!
Cc1ccc2nc(-c3ccc(N)cc3)sc2c1S(=O)(=O)O	none (no result: JMJD2E inh, L3MBTL1 block, HTT aggregate)
Cc1ccc(-n2c(-c3ccccc3)c[n+]3c2CCC3)cc1	HTT aggregate 8.9µM
COc1ccc(Cc2nnc(N/N=C/c3ccc(O)cc3)[nH]c2=O)cc1OC	JMJD2E inh 14µM, L3MBTL1 block 18µM, HTT aggregate 1.1µM
CC(N=Cc1cc([N+](=O)[O-])ccc1O)c1ccccc1 (stereo not drawn)	HTT aggregate inconclusive (no result: L3MBTL1 block)
COc1cccc2c1C(=O)c1c(O)c3c(c(O)c1C2=O)C[C@](O)(C(=O)CO)C[C@@H]3O[C@H]1C[C@H](N)[C@@H](O)[C@H](C)O1	none (no result: JMJD2E inh, L3MBTL1 block)
C=CC1=C(C(=O)O)N2C(=O)[C@@H](NC(=O)C(N=O)c3csc(N)n3)[C@H]2SC1 (stereo partly drawn)	none (no result: JMJD2E inh, L3MBTL1 block)
Cc1cccc(Nc2ncnc3ccccc23)c1	HTT aggregate 13µM
CC(=O)Nc1ccc(SCC(=O)c2cc(C)n(-c3ccccc3)c2C)cc1	none
O=C(O)c1ccc(NS(=O)(=O)c2ccc3c(c2)C2C=CCC2C(c2ccccc2F)N3)cc1 (stereo not drawn)	L3MBTL1 block 7.9µM
COc1cccc2c1NC(C(=O)O)C1CC=CC21 (stereo not drawn)	JMJD2E inh inconclusive, L3MBTL1 block 1.26µM
O=C(CN1CCCc2ccccc21)N/N=C/c1c(O)ccc2ccccc12	JMJD2E inh inconclusive, HTT aggregate 10µM
Cc1nnc(NC(=O)c2cc(-c3ccco3)nc3ccccc23)s1	L3MBTL1 block 6.31µM (no result: JMJD2E inh, HTT ATP protect, HTT aggregate)
COC(=O)c1ccc(C(NC(=O)OCc2ccccc2)/C(=C/[C@@H](C)C(=O)N(C)Cc2ccccc2)c2cccnc2)cc1 (stereo partly drawn)	none (no result: L3MBTL1 block, HTT aggregate)
O=c1c(-c2cc(F)cc(F)c2)nc2cnc(N3CCOCC3)nc2n1C[C@H]1CCCO1	none (no result: JMJD2E inh, L3MBTL1 block, HTT aggregate)
CN(C)/C=N/c1[nH]ncc1C#N	none
CCN1CCN(CCNC(=O)C2CCCN(Cc3nc(-c4cccc(Cl)c4)oc3C)C2)CC1 (stereo not drawn)	HTT aggregate inconclusive (no result: L3MBTL1 block)
CCCC/C=C/C(NC(=O)Oc1cccc(C(F)(F)F)c1)c1ccccc1 (stereo not drawn)	none (no result: L3MBTL1 block, HTT aggregate)
CC(=O)Nc1ccc(Nc2ncnc3c2cnn3-c2ccccc2)cc1	JMJD2E inh inconclusive
Cc1ccc(N=C2NC(=O)/C(=C/C=C/c3ccco3)S2)cc1	JMJD2E inh 25.1µM, L3MBTL1 block inconclusive, HTT aggregate inconclusive
Cc1cc(C)n(-c2nnc(N3CCN(c4ccc(F)cc4)CC3)nn2)n1	L3MBTL1 block inconclusive, HTT aggregate 11µM
COc1ccc(-n2c(-c3ccccc3)c[n+]3c2CCC3)cc1	none
O=C(NC1CCCCC1)NC1CCCCC1	JMJD2E inh inconclusive (no result: L3MBTL1 block, HTT aggregate)
Cc1ccc(OCC(=O)N2CCN(C(=O)c3ccncc3)CC2)cc1	HTT aggregate 0.028µM (no result: HTT ATP protect)
COc1cccc([C@@H]2Oc3ccc(Br)cc3C(=O)[C@H]2OC(=O)Nc2cc(OC)c(OC)c(OC)c2)c1	none (no result: L3MBTL1 block, HTT aggregate)
Cn1c(=O)n(CC(=O)N2CCN(c3nnc(-c4ccccc4)c4ccccc34)CC2)c2ccccc21	HTT aggregate 14µM
CCSc1nnnn1-c1ccccc1	none (no result: L3MBTL1 block)
COc1ccccc1C(=O)Nc1nc(-c2ccc(S(=O)(=O)N3CCOCC3)cc2)cs1	JMJD2E inh inconclusive, HTT aggregate 2.51µM (no result: L3MBTL1 block)
CC[C@]12c3[nH]c4cc(-c5ccco5)ccc4c3CCN1C(=O)[C@@H](CC(=O)NCc1ccco1)C[C@@H]2C(=O)N1CCN(C(=O)c2ccco2)CC1	L3MBTL1 block 35.5µM (no result: JMJD2E inh, HTT ATP protect, HTT aggregate)
O=C(NCCCn1ccnc1)c1ccc(S(=O)(=O)N2CCCCCC2)cc1	none
